Screen size: about 310,000 compounds; about 14,000 (4.5%) showed an effect of 50% or more. Effects have a minus sign here. The full list was thinned out, with strong results kept by preference.
target: human ether-à-go-go-related gene (hERG) potassium channel (human, UniProt Q12809); assay: primary screen, population patch clamp on CHO cells stably expressing hERG; higher = less effect of the substance
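Further: peak tail current of the secondary pulse compared with the same well before compound.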

Chain of human ether-à-go-go-related gene (hERG) potassium channel (Q12809 whole entry, looked up): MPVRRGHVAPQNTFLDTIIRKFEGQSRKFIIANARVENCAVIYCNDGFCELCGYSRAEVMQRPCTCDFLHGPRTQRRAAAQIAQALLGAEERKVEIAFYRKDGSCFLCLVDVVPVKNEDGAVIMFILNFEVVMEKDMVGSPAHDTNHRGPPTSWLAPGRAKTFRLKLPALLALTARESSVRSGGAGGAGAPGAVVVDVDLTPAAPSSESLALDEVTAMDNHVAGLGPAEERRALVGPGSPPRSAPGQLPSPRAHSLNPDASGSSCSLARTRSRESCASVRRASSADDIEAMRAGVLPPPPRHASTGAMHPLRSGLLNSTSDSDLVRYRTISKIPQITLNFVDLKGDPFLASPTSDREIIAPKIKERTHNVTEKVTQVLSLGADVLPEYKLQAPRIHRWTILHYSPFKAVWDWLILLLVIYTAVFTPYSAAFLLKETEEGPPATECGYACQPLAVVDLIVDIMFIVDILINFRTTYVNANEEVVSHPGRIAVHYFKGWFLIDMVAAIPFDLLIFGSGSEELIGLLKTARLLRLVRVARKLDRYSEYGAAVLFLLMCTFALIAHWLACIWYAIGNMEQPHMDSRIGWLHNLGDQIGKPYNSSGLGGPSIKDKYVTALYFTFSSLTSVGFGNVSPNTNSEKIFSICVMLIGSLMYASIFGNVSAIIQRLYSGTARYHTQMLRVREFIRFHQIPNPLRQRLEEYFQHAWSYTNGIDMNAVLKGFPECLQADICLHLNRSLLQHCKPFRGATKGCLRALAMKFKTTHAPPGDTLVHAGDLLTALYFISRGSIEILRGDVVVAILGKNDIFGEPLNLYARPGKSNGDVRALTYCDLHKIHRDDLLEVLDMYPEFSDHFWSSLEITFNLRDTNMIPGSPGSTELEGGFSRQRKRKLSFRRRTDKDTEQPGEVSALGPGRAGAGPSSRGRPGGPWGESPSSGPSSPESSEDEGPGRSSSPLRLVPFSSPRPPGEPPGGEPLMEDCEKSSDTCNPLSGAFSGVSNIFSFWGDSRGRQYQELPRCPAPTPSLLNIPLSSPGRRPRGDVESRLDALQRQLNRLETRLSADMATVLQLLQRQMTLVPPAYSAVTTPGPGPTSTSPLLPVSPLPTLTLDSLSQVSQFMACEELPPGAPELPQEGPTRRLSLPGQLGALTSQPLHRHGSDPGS

| SMILES | hERG current change (%, negative = inhibition) at 10uM |
| --- | --- |
| Cc1ccc(S(=O)(=O)/C(C#N)=C/c2c(N3CCC(C(N)=O)CC3)nc3ccccn3c2=O)cc1 | -55.3% |
| C/C(=N/n1cnnc1)c1cccnc1 | -0.855% |
| O=C(COc1ccccc1[N+](=O)[O-])Nc1ccccc1N1CCCC1 | -29.1% |
| Cl.Oc1ccc2c3c1O[C@H]1c4[nH]c5ccccc5c4C[C@@]4(O)[C@@H](C2)N(CC2CC2)CC[C@]314 | -63% |
| Cc1cccc(/C=C2\CS/C(=C\c3cccc(C)c3)C2=O)c1 | 0.505% |
| NC(=O)c1cc([N+](=O)[O-])ccc1NCc1ccccn1 | -73.8% |
| COc1ccc(N2CCN(C(=O)CSc3nnc4c(C)cc5cc(C)ccc5n34)CC2)cc1 | -21.2% |
| COc1ccc(C2N(c3cc(Cl)ccc3OC)C(=O)C3CCCN32)cc1OC (stereo not shown) | -4.91% |
| O=C(N/N=C/C(Br)=C/c1ccccc1)C1CC1 | 32.2% |
| CC1(C)CC(=O)N(CC(=O)NC2CCCC2)c2ccccc2S1(=O)=O | 11.7% |
| CC1(C)CC(=O)C(C=NCCN2CCN(C(=O)Cc3ccc(F)cc3)CC2)=C(O)C1 | -23.5% |
| Cc1cccc(CC2CC(=O)N(CCc3ccc4c(c3)OCO4)C2=O)c1 (stereo not shown) | 34.2% |
| CC(C)(CO)NCc1c(OCc2ccc(Cl)cc2)ccc2ccccc12.Cl | -75.6% |
| CCOc1ccccc1N(CC(=O)NC1CCCC1)C(=O)CCCC(=O)Nc1ccccn1 | -8.6% |
| COC(=O)c1cc(-c2c(-c3ccc4c(c3)OCO4)noc2-c2ccsc2)cc([N+](=O)[O-])c1 | 10.7% |
| CN(CCOc1ccc(Br)cc1)CC(O)c1ccccc1.O=C(O)C(=O)O (stereo not shown) | -63.1% |
| COC(=O)c1ccc(COc2ccc(CNCc3ccc(Cl)cc3)cc2)cc1 | -0.414% |
| COc1ccc(COC(=O)Nc2c(SC)nsc2SC)cc1 | 11.5% |
| COc1ccc(CCNC(=O)c2ccc(-c3cccc([N+](=O)[O-])c3)o2)cc1OC | -26.7% |
| Nc1nonc1-n1nnc(C(=O)N/N=C/c2ccc(OCc3ccccc3)cc2)c1CN1CCCCC1 | 7.17% |
| Cc1cccc(NC(=O)CN2CCN(C(=O)c3oc4c(Cl)cccc4c3C)CC2)c1C | -43.6% |
| CCCCn1nnc(NC(=O)c2ccc([N+](=O)[O-])cc2Cl)n1 | -31.1% |
| COc1cccc(CC2(CO)CCCN(S(=O)(=O)N(C)C)C2)c1 (stereo not shown) | 42.4% |

| SMILES | hERG current change (%, negative = inhibition) at 10uM |
| --- | --- |
| Cc1noc(C)c1C(=O)NCc1ccco1 | 0.0994% |
| O=C(NCCc1ccccc1)C1CCC(=O)N(Cc2ccc(Cl)cc2)C1 (stereo not shown) | -20.5% |
| C/C(=N\NC(=O)CCCNc1cccc(C)c1)c1ccncc1 | 0.987% |
| Cc1[nH]c2ccccc2c1C(=O)CN1CCSCC1 | 5.84% |
| O=C1N=C(N2CCOCC2)S/C1=C/c1ccc(-c2ccc(F)cc2)o1 | 2.43% |
| Cc1ccc(C(=O)c2c3ccc([N+](=O)[O-])cc3[n+]([O-])n2CCC(N)=O)cc1 | -32.6% |
| N#Cc1cc(Cl)c(NCC2CCCO2)cc1C#N (stereo not shown) | 7.45% |
| Cc1c(-c2ccc(/C=N/NC(=O)C(=O)Nc3ccccc3F)o2)cccc1[N+](=O)[O-] | 21.1% |
| CCOC(=O)c1cn(CC)c2ccc(S(=O)(=O)N3CC(C)CC(C)C3)cc2c1=O (stereo not shown) | -21.7% |
| Cc1ccc(OCCSc2nnc(-c3ccncc3)n2C)cc1 | -28.9% |
| Nc1ccc(C2(c3ccc(N)cc3)OC(=O)c3ccccc32)cc1 | -6.43% |
| O=c1nc2ccccc2c2n1CC(CN1CCN(Cc3ccccc3)CC1)N2 (stereo not shown) | -66.1% |
| CC(C)CC(COCc1cccc(C(F)(F)F)c1)N1CCN(C(=O)c2cccc(C(F)(F)F)c2)CCC1=O (stereo not shown) | -12% |
| O=C(COC(=O)c1cccnc1Cl)Nc1ccc2c(c1)OCO2 | 2.28% |
| Cc1cccc(C)c1NC(=O)CN(C)CC(=O)Nc1sc2c(c1C(N)=O)CCC2 | -33.9% |
| Cc1cc(=O)[nH]c(SCC(=O)Nc2ccc(S(=O)(=O)N3CCCCC3)cc2)n1 | -6.37% |
| O=C1CC(c2ccc(F)cc2)CC(O)=C1C=NCCN1CCN(C(=O)Nc2ccccc2)CC1 (stereo not shown) | -67.8% |
| NC(=O)CSc1nc2ccccc2c(=O)n1Cc1ccco1 | -36% |
| COCCn1c(SC2CCOC2=O)nc2ccccc2c1=O (stereo not shown) | -31% |
| Cc1cc(C)nc(/N=C(\N)N(Cc2ccccc2)Cc2ccccc2)n1 | -70.6% |
| Cc1cc(/C(=N/O)C(C)(C)NO)ccc1Cl | 5.73% |
| COc1ccc(NC(=O)C2CCN(C(=O)c3ccc(OC)cc3)CC2)cc1 | -72.2% |
| CC(C)c1nc(CNC(=O)C2CCC(=O)N(CCc3ccc(Cl)cc3)C2)no1 (stereo not shown) | -27.6% |

From publication PMC4336329 (PLoS ONE, 2015)
